For five compounds, max response and Potency results are on record in PubChem BioAssay (NCATS).

The structures appear in SMILES notation. Results filed as inconclusive are left out. A number with no mark means an inactive call. The source made the active and inactive calls. Calls follow the shape of the dose curve; as a rule, active = well fitted curve in the direction sought with a large enough effect; inconclusive = small, poorly fitted or top-dose-only effect, or another doubt; inactive = no such curve, though single readings can be large or run the other way. Where a SMILES comes first, the peptide text is derived from it. Bridges are numbered along the chain shown (N, C = ends). [ ]: non-standard residue; d: D form. The star is where a group is joined. X2 = CC[C@H](C)CCCCC(=O)*; Dab = NCC[C@H](N)C(=O)O
% is scaled to controls: 0 for no effect and ±100 for the full control effect; potency is read from the fitted curve at half-maximal effect.

A short description of the assay: qHTS Assay for Identifying Gametocytocidal Compounds (AID 743244).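 As to max response: actives lower the fluorescent signal which means gametocytes are killed.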 To be noted: P. falciparum 3D7 stage III-V gametocytes, alamarBlue, 72 h; max response: active compounds read low. The method, boiled down:
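Fluorescence at Ex 525/Em 598 nm, recorded 24 h after alamarBlue addition, reports residual metabolic activity of 3D7 gametocytes (stages III–V) following 72 h compound exposure at 37 °C, 5% CO2.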
A general note: Quantitative high-throughput screening tests each substance at several concentrations.
With `O=S(=O)(O)Oc1ccc(C(c2ccc(OS(=O)(=O)O)cc2)c2ccccn2)cc1`, the max response is 4.73%. On the same count and under the same terms, as for `CCCCCC(O)/C=C/C=O` (stereo not given), the figure is -0.932%; as for `CC[C@H](C)CCCCC(=O)N[C@@H](CCN)C(=O)N[C@H](C(=O)N[C@@H](CCN)C(=O)N[C@H]1CCNC(=O)[C@H]([C@@H](C)O)NC(=O)[C@H](CCN)NC(=O)[C@H](CCN)NC(=O)[C@H](CC(C)C)NC(=O)[C@@H](CC(C)C)NC(=O)[C@H](CCN)NC1=O)[C@@H](C)O` (X2-[Dab]T[Dab][Dab][Dab][dL]L[Dab][Dab]T; lactam 4-C), 13.6%; as for `CCOC(=O)[C@H](CCc1ccccc1)N[C@@H](C)C(=O)N1CC2(C[C@H]1C(=O)O)SCCS2`, 8.21%. Regarding `CC1(S(=O)(=O)O)CC(=O)c2ccccc2C1=O` (stereo not given), the Potency was 6.31 µM (active).
